# Results as given in publication PMC7862700, “An all-to-all approach to the identification of sequence-specific readers for epigenetic DNA modifications on cytosine”.
# How the values were obtained:
# Assay in all cases: DAPPL (digital affinity profiling via proximity ligation, sequencing); 10 mM Tris-HCl pH 7.5, 50 mM NaCl, 1 mM DTT, 4% glycerol, room temperature, 30 min; GST-TFs on glutathione beads, 16-mer random dsDNA library, 0.1% formaldehyde crosslink after washing; high values mean tight binding
# [1] = molecular target: T1, FEV (Homo sapiens, UniProt Q99581 1-238); details: protein: recombinant; tags: N-terminal GST; dsDNA, one strand shown
# T1 sequence: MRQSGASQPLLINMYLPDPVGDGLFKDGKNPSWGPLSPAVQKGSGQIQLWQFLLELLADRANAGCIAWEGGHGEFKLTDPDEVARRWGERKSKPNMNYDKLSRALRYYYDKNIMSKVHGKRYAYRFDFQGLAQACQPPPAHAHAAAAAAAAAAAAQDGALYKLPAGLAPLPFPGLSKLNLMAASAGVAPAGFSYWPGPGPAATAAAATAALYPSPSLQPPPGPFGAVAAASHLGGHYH
# How it was run: (§1)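 Each value of binding signal is a hexamer's read frequency for a factor divided by the same hexamer's frequency in the tag-only sample. Barcoded, bead-captured GST fusions of human transcription factors made in yeast were pooled with that sample and incubated with 200 nmole of a random double-stranded 16-mer DNA library in Tris/NaCl/DTT/glycerol buffer at room temperature for 30 min. Washing, 0.1% formaldehyde crosslinking, proximity ligation, PCR and Illumina NextSeq500 sequencing followed.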
# [2] = molecular target: ETV5 (Homo sapiens, UniProt P41161 1-510); details: protein: recombinant; tags: N-terminal GST; dsDNA, one strand shown
# Sequence of ETV5 (P41161 whole entry): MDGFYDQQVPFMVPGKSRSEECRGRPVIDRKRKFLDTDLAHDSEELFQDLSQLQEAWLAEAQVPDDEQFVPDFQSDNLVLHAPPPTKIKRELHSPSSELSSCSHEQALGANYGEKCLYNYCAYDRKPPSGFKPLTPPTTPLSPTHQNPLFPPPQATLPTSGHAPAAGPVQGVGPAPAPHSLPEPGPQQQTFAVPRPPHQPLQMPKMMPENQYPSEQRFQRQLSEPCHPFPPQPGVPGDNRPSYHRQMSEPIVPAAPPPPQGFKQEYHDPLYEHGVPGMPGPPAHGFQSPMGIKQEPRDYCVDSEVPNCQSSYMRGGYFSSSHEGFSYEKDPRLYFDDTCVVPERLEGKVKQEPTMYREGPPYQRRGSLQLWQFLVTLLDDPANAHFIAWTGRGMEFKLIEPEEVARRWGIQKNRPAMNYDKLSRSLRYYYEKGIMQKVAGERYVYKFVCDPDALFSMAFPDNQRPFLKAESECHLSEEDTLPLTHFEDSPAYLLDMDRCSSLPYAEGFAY
# How it was run: as §1
# [3] = molecular target: HSF1 (Homo sapiens, UniProt Q00613 1-529); details: protein: recombinant; tags: N-terminal GST; chain copies: 3; dsDNA, one strand shown
# Sequence of HSF1 (Q00613 whole entry): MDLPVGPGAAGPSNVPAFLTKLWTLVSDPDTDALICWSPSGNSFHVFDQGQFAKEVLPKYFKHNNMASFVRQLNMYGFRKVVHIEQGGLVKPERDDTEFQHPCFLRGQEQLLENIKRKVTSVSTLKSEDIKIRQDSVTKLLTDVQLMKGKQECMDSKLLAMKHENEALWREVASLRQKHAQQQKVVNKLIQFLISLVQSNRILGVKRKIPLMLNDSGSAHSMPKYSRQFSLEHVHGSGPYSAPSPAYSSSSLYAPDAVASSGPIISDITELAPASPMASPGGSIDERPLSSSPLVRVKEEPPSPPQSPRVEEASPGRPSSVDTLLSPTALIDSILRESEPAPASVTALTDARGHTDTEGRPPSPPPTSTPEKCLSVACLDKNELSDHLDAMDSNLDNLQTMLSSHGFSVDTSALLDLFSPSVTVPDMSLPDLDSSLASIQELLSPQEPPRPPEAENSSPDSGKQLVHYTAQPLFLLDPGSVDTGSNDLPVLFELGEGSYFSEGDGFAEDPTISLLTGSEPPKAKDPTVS
# How it was run: as §1
# [4] = molecular target: T2, SPIC (Homo sapiens, UniProt Q8N5J4 1-248); details: protein: recombinant; tags: N-terminal GST; dsDNA, one strand shown
# T2 sequence: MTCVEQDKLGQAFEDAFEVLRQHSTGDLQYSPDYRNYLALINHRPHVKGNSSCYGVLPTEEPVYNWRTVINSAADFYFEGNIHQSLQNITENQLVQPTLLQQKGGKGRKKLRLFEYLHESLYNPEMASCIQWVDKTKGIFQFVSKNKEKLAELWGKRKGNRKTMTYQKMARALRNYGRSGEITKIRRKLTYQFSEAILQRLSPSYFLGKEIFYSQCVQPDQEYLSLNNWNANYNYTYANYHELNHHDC
# How it was run: as §1
# [5] = molecular target: ELF4 (Homo sapiens, UniProt Q99607 1-663); details: protein: recombinant; tags: N-terminal GST; dsDNA, one strand shown
# Sequence of ELF4 (Q99607 whole entry): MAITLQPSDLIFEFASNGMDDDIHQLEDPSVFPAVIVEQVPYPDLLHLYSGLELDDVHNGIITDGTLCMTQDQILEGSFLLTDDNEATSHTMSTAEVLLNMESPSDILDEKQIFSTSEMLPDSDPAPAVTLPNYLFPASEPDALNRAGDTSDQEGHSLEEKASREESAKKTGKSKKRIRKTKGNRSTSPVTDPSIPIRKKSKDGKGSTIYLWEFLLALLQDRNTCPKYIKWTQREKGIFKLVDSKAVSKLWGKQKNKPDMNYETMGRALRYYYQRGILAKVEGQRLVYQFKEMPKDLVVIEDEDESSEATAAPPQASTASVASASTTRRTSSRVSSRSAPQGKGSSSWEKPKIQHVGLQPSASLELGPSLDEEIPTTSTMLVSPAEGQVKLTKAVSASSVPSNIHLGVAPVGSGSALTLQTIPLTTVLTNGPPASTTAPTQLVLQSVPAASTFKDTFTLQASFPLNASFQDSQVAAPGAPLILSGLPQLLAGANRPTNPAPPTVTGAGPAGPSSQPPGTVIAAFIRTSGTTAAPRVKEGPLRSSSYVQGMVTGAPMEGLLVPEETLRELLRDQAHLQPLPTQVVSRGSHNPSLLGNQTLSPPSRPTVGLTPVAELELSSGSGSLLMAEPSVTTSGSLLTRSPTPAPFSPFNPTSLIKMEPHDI
# How it was run: as §1
# [6] = molecular target: T3, ELK4 (Homo sapiens, UniProt P28324-2 1-405); details: protein: recombinant; tags: N-terminal GST; dsDNA, one strand shown
# T3 sequence: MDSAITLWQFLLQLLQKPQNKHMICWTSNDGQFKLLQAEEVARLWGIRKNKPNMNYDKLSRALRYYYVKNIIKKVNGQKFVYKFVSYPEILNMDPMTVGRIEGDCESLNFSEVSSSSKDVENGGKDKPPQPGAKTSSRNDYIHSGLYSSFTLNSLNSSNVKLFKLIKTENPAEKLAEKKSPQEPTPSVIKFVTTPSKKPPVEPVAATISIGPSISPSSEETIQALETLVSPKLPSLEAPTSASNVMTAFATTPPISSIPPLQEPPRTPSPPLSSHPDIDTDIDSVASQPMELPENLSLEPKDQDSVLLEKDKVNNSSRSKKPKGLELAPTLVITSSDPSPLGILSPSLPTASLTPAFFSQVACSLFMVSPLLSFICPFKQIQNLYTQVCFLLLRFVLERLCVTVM
# How it was run: as §1
# [7] = molecular target: T4, ETV2 (Homo sapiens, UniProt O00321 1-342); details: protein: recombinant; tags: N-terminal GST; dsDNA, one strand shown
# T4 sequence: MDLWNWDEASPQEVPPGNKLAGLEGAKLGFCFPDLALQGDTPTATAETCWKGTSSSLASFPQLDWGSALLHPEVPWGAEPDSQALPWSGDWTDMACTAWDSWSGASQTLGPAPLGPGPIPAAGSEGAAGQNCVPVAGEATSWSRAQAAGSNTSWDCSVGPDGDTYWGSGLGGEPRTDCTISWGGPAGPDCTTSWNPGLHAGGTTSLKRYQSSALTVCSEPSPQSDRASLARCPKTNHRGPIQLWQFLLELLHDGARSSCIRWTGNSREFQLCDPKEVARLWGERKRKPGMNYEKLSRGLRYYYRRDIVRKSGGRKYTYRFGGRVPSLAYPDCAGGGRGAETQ
# How it was run: as §1
# [8] = molecular target: T5, ELF3 (Homo sapiens, UniProt P78545 1-371); details: protein: recombinant; tags: N-terminal GST; dsDNA, one strand shown
# T5 sequence: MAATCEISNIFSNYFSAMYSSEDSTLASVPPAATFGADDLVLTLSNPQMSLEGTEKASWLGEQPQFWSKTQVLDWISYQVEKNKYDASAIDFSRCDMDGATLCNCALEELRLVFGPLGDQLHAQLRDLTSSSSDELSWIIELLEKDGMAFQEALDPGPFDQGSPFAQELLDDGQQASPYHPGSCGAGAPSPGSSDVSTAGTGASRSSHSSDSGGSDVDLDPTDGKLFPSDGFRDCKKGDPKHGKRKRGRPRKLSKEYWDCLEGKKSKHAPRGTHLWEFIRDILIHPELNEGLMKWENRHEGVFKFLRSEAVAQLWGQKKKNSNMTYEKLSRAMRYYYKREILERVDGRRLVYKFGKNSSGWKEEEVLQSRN
# How it was run: as §1
# [9] = molecular target: CRX (Homo sapiens, UniProt O43186 1-299); details: protein: recombinant; tags: N-terminal GST; dsDNA, one strand shown
# Sequence of CRX (O43186 whole entry): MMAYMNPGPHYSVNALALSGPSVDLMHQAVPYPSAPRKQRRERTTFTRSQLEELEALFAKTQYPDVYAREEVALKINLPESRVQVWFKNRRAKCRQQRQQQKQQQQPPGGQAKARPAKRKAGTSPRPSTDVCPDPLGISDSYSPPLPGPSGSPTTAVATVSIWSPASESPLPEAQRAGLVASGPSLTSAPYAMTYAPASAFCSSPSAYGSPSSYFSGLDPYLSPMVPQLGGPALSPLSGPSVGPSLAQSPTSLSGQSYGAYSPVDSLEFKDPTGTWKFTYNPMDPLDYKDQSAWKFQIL
# How it was run: as §1
# [10] = molecular target: ETV1 (Homo sapiens, UniProt P50549 1-477); details: protein: recombinant; tags: N-terminal GST; dsDNA, one strand shown
# Sequence of ETV1 (P50549 whole entry): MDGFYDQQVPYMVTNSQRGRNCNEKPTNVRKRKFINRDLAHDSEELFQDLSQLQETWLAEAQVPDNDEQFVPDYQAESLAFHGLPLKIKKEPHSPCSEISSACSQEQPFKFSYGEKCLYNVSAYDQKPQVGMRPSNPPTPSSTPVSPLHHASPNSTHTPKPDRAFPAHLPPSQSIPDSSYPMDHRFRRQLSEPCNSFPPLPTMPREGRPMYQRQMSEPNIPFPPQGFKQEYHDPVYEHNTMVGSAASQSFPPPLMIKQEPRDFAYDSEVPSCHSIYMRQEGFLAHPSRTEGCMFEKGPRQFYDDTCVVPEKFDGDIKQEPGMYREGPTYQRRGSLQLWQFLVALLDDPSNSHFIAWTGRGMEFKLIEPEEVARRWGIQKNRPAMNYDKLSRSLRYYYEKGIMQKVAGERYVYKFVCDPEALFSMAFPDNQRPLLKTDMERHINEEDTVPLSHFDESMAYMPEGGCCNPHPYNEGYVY
# How it was run: as §1
# [11] = molecular target: T6, ERF (Homo sapiens, UniProt P50548 1-548); details: protein: recombinant; tags: N-terminal GST; dsDNA, one strand shown
# T6 sequence: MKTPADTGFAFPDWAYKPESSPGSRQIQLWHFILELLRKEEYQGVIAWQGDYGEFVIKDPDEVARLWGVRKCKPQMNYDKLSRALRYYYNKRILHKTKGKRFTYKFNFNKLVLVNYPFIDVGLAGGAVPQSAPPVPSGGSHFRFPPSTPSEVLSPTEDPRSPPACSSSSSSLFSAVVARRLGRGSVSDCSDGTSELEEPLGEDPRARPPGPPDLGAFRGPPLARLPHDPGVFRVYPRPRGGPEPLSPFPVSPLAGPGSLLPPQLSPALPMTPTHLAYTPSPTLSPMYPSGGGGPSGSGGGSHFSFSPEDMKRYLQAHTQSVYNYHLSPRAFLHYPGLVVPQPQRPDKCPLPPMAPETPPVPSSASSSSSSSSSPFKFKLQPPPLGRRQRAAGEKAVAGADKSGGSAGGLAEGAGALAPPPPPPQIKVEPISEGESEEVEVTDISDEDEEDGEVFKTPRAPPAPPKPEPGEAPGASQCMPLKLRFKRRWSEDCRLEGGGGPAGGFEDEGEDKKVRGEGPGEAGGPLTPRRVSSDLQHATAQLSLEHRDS
# How it was run: as §1
# [12] = molecular target: T7, ETV3L (Homo sapiens, UniProt Q6ZN32 1-361); details: protein: recombinant; tags: N-terminal GST; dsDNA, one strand shown
# T7 sequence: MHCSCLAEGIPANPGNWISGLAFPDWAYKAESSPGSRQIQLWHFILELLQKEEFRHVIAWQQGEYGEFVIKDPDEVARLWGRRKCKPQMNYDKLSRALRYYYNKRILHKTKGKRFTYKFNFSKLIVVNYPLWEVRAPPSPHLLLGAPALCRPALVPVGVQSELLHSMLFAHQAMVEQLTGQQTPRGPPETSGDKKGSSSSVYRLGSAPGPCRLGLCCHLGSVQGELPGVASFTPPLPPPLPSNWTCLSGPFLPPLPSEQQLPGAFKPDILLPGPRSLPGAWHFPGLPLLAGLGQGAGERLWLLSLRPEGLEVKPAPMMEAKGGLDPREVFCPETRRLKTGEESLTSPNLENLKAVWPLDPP
# How it was run: as §1
# [13] = molecular target: T8, ETS2 (Homo sapiens, UniProt P15036 1-469); details: protein: recombinant; tags: N-terminal GST; dsDNA, one strand shown
# T8 sequence: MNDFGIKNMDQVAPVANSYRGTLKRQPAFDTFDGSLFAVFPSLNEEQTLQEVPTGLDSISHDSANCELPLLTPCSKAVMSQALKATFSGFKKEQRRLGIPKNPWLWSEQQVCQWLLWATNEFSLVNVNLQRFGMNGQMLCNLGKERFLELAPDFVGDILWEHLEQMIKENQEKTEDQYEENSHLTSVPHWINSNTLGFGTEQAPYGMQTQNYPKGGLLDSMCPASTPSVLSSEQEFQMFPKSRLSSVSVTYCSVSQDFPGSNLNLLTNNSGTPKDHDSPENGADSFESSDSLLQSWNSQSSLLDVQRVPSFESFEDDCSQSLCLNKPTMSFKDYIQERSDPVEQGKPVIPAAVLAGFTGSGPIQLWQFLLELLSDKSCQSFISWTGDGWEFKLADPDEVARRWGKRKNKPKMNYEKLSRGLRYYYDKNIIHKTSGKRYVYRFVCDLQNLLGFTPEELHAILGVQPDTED
# How it was run: as §1
# [14] = molecular target: T9, SPDEF (Homo sapiens, UniProt O95238 1-335); details: protein: recombinant; tags: N-terminal GST; dsDNA, one strand shown
# T9 sequence: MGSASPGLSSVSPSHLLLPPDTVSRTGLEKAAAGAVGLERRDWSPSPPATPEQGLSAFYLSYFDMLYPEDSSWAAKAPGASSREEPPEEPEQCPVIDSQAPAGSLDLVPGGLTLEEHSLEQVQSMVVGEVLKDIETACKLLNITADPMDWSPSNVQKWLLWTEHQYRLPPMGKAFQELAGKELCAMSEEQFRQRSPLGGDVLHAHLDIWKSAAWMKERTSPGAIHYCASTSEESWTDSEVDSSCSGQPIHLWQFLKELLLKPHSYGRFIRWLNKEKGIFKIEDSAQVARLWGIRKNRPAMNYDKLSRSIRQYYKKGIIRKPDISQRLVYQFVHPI
# How it was run: as §1
# [15] = molecular target: T10, ETV7 (Homo sapiens, UniProt Q9Y603 1-341); details: protein: recombinant; tags: N-terminal GST; dsDNA, one strand shown
# T10 sequence: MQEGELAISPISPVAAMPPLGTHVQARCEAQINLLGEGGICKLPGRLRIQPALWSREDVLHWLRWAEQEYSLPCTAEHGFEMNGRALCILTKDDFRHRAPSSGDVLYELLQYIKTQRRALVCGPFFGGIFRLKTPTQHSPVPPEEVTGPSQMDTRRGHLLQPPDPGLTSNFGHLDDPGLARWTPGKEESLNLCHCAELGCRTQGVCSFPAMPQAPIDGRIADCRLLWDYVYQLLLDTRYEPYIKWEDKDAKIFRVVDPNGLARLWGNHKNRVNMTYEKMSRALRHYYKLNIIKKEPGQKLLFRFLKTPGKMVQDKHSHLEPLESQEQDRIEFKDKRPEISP
# How it was run: as §1
# [16] = molecular target: T11, ELF5 (Homo sapiens, UniProt Q9UKW6-2 1-255); details: protein: recombinant; tags: N-terminal GST; dsDNA, one strand shown
# T11 sequence: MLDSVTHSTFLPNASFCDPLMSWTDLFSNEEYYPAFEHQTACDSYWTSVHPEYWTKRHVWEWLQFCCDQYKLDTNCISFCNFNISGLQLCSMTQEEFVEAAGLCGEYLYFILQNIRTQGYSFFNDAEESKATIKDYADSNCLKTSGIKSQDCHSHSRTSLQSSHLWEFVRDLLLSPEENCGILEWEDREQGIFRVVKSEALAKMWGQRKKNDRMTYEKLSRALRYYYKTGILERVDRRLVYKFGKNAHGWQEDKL
# How it was run: as §1
# [17] = molecular target: T12, ETV3 (Homo sapiens, UniProt P41162-2 1-143); details: protein: recombinant; tags: N-terminal GST; dsDNA, one strand shown
# T12 sequence: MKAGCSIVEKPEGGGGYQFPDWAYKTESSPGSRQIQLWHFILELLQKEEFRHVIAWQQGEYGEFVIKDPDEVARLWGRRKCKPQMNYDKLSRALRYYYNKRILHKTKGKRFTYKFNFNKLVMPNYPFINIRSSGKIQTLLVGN
# How it was run: as §1
# [18] = molecular target: ETV6 (Homo sapiens, UniProt P41212 1-452); details: protein: recombinant; tags: N-terminal GST; dsDNA, one strand shown
# Sequence of ETV6 (P41212 whole entry): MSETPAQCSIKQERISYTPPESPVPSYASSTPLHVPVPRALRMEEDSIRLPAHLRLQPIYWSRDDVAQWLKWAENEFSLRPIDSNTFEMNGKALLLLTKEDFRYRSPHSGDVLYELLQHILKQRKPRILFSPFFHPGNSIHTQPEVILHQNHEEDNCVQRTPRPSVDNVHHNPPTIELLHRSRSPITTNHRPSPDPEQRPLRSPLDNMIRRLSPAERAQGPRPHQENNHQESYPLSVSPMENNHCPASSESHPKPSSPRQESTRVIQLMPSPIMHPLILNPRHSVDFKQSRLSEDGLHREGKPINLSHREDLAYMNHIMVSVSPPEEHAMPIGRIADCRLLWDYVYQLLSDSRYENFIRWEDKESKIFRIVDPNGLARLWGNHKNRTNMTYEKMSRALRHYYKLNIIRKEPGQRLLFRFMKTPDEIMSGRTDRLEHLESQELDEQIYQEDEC
# How it was run: as §1
sequence,measurement,setting,value
ATGGCC,binding signal,[1],"1.45 fold enrichment (6-mer frequency, TF over GST control)"
same,binding signal,[2],"1.42 fold enrichment (6-mer frequency, TF over GST control)"
same,binding signal,[3],"1.23 fold enrichment (6-mer frequency, TF over GST control)"
same,binding signal,[4],"1.52 fold enrichment (6-mer frequency, TF over GST control)"
same,binding signal,[5],"1.44 fold enrichment (6-mer frequency, TF over GST control)"
same,binding signal,[6],"1.48 fold enrichment (6-mer frequency, TF over GST control)"
same,binding signal,[7],"1.41 fold enrichment (6-mer frequency, TF over GST control)"
same,binding signal,[8],"1.5 fold enrichment (6-mer frequency, TF over GST control)"
same,binding signal,[9],"1.08 fold enrichment (6-mer frequency, TF over GST control)"
same,binding signal,[10],"1.38 fold enrichment (6-mer frequency, TF over GST control)"
same,binding signal,[11],"1.27 fold enrichment (6-mer frequency, TF over GST control)"
same,binding signal,[12],"1.32 fold enrichment (6-mer frequency, TF over GST control)"
same,binding signal,[13],"1.37 fold enrichment (6-mer frequency, TF over GST control)"
same,binding signal,[14],"1.32 fold enrichment (6-mer frequency, TF over GST control)"
same,binding signal,[15],"1.44 fold enrichment (6-mer frequency, TF over GST control)"
same,binding signal,[16],"1.32 fold enrichment (6-mer frequency, TF over GST control)"
same,binding signal,[17],"1.39 fold enrichment (6-mer frequency, TF over GST control)"
same,binding signal,[18],"1.34 fold enrichment (6-mer frequency, TF over GST control)"
